# Results from PubChem BioAssay (NCI).
# Several values for one entry are separate records, joined by “and”; a condition that tells them apart may be missing. Equal entries are not always repeated. About 83,000 compounds went through this panel and 20% of them were active in at least one assay; those are over-represented in the sample as a whole.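 Note: values are percent growth. 100 is the growth of untreated cells, values between 100 and 0 indicate rising inhibition; between -100 and 0 indicates cell death.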 Activity calls are given as the source filed them. How the source made its calls: active means growth percent below 10; inactive means the rest. Where a SMILES comes first, the peptide text is derived from it. [ ]: non-standard residue; d: D form. ξ: configuration not given here. ξV = CC(C)C(N)C(=O)O
# How the values were obtained:
# Experiment in all cases: NCI-60 one-dose screen, 48 h (100 = growth as untreated, 0 = no growth, -100 = all killed)
# [1] = system: EKVX NSCLC
# [2] = system: SN12C renal
# [3] = system: UO-31 renal
# [4] = system: TK-10 renal
# [5] = system: ACHN renal
# [6] = system: CAKI-1 renal
# [7] = system: CCRF-CEM leukemia
# [8] = system: MOLT-4 leukemia
# [9] = system: SR leukemia; conditions: 10 µM unless noted
# [10] = system: RPMI-8226 leukemia
# [11] = system: OVCAR-4 ovarian
# [12] = system: SK-OV-3 ovarian
# [13] = system: IGROV1 ovarian
# [14] = system: OVCAR-3 ovarian
# [15] = system: HS 578T breast
# [16] = system: SK-MEL-2 melanoma
# [17] = system: NCI/ADR-RES ovarian; conditions: 10 µM
# [18] = system: A498 renal; conditions: 10 µM
# [19] = system: OVCAR-5 ovarian; conditions: 10 µM
compound,measurement,setting,value
COc1cccc2c1C(=O)c1c(O)c3c(c(O)c1C2=O)C[C@@](O)(C(C)=O)C[C@@H]3OC1CC(N)C(O)C(C)O1 (some centres not stated),growth,[1]; 10 µM,-3.48% (active)
same,growth,[2]; 10 µM,8.87% (active)
same,growth,[3]; 10 µM,11.3% (inactive)
same,growth,[4]; 10 µM,18.5% (inactive)
same,growth,[4]; 50 µM,-97.7% (active) and -90.9% (active)
same,growth,[5]; 10 µM,0.546% (active)
same,growth,[6]; 10 µM,-31.1% (active)
same,growth,[7]; 10 µM,-24.1% (active)
same,growth,[8]; 10 µM,-26.1% (active)
same,growth,[9],-25.4% (active)
same,growth,[10]; 10 µM,-23.9% (active)
same,growth,[11]; 10 µM,-3.17% (active)
same,growth,[12]; 10 µM,5.5% (active)
same,growth,[13]; 10 µM,-29% (active)
same,growth,[14]; 10 µM,-1.56% (active)
same,growth,[15]; 10 µM,-69% (active)
CO[C@H](C(=O)[C@@H](O)[C@@H](C)O)[C@@H]1Cc2cc3cc(OC4CC(OC5CC(O)C(O)C(C)O5)C(O)C(C)O4)c(C)c(O)c3c(O)c2C(=O)[C@H]1OC1CC(OC2CC(OC3CC(C)(O)C(O)C(C)O3)C(O)C(C)O2)C(O)C(C)O1 (some centres not stated),growth,[16]; 10 µM,-43.9% (active)
same,growth,[1]; 10 µM,16.8% (inactive)
same,growth,[2]; 10 µM,24.8% (inactive)
same,growth,[3]; 10 µM,-4.43% (active)
same,growth,[4]; 10 µM,9.9% (active)
same,growth,[5]; 10 µM,3.72% (active)
same,growth,[6]; 10 µM,17.2% (inactive)
same,growth,[7]; 10 µM,3.86% (active)
same,growth,[8]; 10 µM,6.22% (active)
same,growth,[9],10.5% (inactive)
same,growth,[10]; 10 µM,-14.5% (active)
same,growth,[11]; 10 µM,8.23% (active)
same,growth,[12]; 10 µM,35.3% (inactive)
same,growth,[13]; 10 µM,-21% (active)
same,growth,[14]; 10 µM,3.02% (active)
same,growth,[17],44.4% (inactive)
O=c1ccn(C2CC(O)C(COC(c3ccccc3)(c3ccccc3)c3ccccc3)O2)c(=O)[nH]1 (configuration not stated),growth,[16]; 100 µM,26% (inactive)
same,growth,[1]; 100 µM,52.8% (inactive)
same,growth,[2]; 10 µM,95.9% (inactive)
same,growth,[2]; 100 µM,38.8% (inactive)
same,growth,[3]; 10 µM,54.6% (inactive)
same,growth,[3]; 100 µM,37.1% (inactive)
same,growth,[4]; 10 µM,95.4% (inactive)
same,growth,[4]; 100 µM,87.8% (inactive)
same,growth,[5]; 10 µM,86.4% (inactive)
same,growth,[5]; 100 µM,56.9% (inactive)
same,growth,[6]; 10 µM,127% (inactive)
same,growth,[6]; 100 µM,30.3% (inactive)
same,growth,[7]; 100 µM,45.5% (inactive)
same,growth,[8]; 10 µM,67.1% (inactive)
same,growth,[8]; 100 µM,9.6% (active)
same,growth,[9],33.2% [100 µM] (inactive)
same,growth,[10]; 10 µM,95.8% (inactive)
same,growth,[10]; 100 µM,40.2% (inactive)
same,growth,[11]; 10 µM,94.5% (inactive)
same,growth,[11]; 100 µM,38.5% (inactive)
same,growth,[12]; 10 µM,99.8% (inactive)
same,growth,[12]; 100 µM,94.9% (inactive)
same,growth,[13]; 10 µM,99.2% (inactive)
same,growth,[13]; 100 µM,58.1% (inactive)
same,growth,[14]; 10 µM,102% (inactive)
same,growth,[14]; 100 µM,47.8% (inactive)
same,growth,[15]; 10 µM,89.3% (inactive)
same,growth,[15]; 100 µM,55.7% (inactive)
COC(=O)C1=COC(C)C2C[n+]3ccc4c([nH]c5ccccc54)c3CC12 (configuration not stated),growth,[1]; 10 µM,102% (inactive) and 93% (inactive)
same,growth,[2]; 10 µM,95.9% (inactive) and 78.7% (inactive)
same,growth,[3]; 10 µM,79.1% (inactive) and 73.4% (inactive)
same,growth,[4]; 10 µM,107% (inactive) and 126% (inactive)
same,growth,[4]; 100 µM,110% (inactive) and 56.8% (inactive)
same,growth,[5]; 10 µM,99.7% (inactive) and 88.9% (inactive)
same,growth,[6]; 10 µM,101% (inactive) and 94.4% (inactive)
same,growth,[18],72.8% (inactive) and 94.7% (inactive)
same,growth,[7]; 10 µM,97.4% (inactive) and 104% (inactive)
same,growth,[8]; 10 µM,98.8% (inactive) and 94.3% (inactive)
same,growth,[9],104% (inactive) and 99.4% (inactive)
same,growth,[10]; 10 µM,93.9% (inactive) and 95.8% (inactive)
same,growth,[11]; 10 µM,100% (inactive) and 108% (inactive)
same,growth,[12]; 10 µM,114% (inactive) and 83.8% (inactive)
same,growth,[13]; 10 µM,103% (inactive) and 82.5% (inactive)
same,growth,[14]; 10 µM,104% (inactive) and 97.4% (inactive)
same,growth,[15]; 10 µM,111% (inactive) and 79.6% (inactive)
same,growth,[17],108% (inactive) and 102% (inactive)
O=C1C=CC(=CC=C2C=CN(CCCCCCCCCCCO)C=C2)C=C1,growth,[16]; 10 µM,33.5% (inactive)
same,growth,[1]; 10 µM,26.3% (inactive)
same,growth,[2]; 10 µM,10.4% (inactive)
same,growth,[4]; 10 µM,58.8% (inactive)
same,growth,[5]; 10 µM,90.9% (inactive)
same,growth,[6]; 10 µM,90.4% (inactive)
same,growth,[7]; 10 µM,29.5% (inactive)
same,growth,[8]; 10 µM,41.9% (inactive)
same,growth,[10]; 10 µM,11.9% (inactive)
same,growth,[11]; 10 µM,35.4% (inactive)
same,growth,[12]; 10 µM,45.4% (inactive)
same,growth,[13]; 10 µM,41.2% (inactive)
same,growth,[14]; 10 µM,30.2% (inactive)
same,growth,[15]; 10 µM,35.6% (inactive)
same,growth,[17],104% (inactive)
Nc1nc(=S)c2ncn(C3OC(CO)C(O)C3O)c2[nH]1 (configuration not stated),growth,[1]; 10 µM,110% (inactive) and 23.3% (inactive)
same,growth,[2]; 10 µM,107% (inactive) and 26% (inactive)
same,growth,[3]; 10 µM,95.4% (inactive) and 19.8% (inactive)
same,growth,[4]; 10 µM,120% (inactive) and -8.09% (active)
same,growth,[5]; 10 µM,112% (inactive) and 17.2% (inactive)
same,growth,[6]; 10 µM,113% (inactive) and -8.94% (active)
same,growth,[18],125% (inactive) and 29.6% (inactive)
same,growth,[7]; 10 µM,96.4% (inactive) and 24.2% (inactive)
same,growth,[8]; 10 µM,100% (inactive) and 13.4% (inactive)
same,growth,[9],119% (inactive)
same,growth,[10]; 10 µM,103% (inactive) and 0.898% (active)
same,growth,[19],101% (inactive) and 45.2% (inactive)
same,growth,[11]; 10 µM,103% (inactive) and 29.3% (inactive)
same,growth,[12]; 10 µM,118% (inactive)
same,growth,[13]; 10 µM,108% (inactive)
same,growth,[14]; 10 µM,112% (inactive) and 8.33% (active)
same,growth,[15]; 10 µM,163% (inactive) and 50.6% (inactive)
same,growth,[17],106% (inactive) and 29.9% (inactive)
CC(C)C(NC(=O)CN)C(=O)O (configuration not stated) (H-Gly-[ξV]-OH),growth,[16]; 10 µM,108% (inactive) and 109% (inactive)
same,growth,[1]; 10 µM,102% (inactive) and 103% (inactive)
same,growth,[2]; 10 µM,104% (inactive) and 100% (inactive)
same,growth,[3]; 10 µM,84% (inactive)
same,growth,[4]; 10 µM,103% (inactive) and 93.9% (inactive)
same,growth,[5]; 10 µM,102% (inactive) and 109% (inactive)
same,growth,[6]; 10 µM,96.4% (inactive) and 97.1% (inactive)
same,growth,[7]; 10 µM,91.9% (inactive) and 96% (inactive)
same,growth,[8]; 10 µM,79.2% (inactive) and 101% (inactive)
same,growth,[9],57% (inactive)
same,growth,[10]; 10 µM,109% (inactive) and 107% (inactive)
same,growth,[11]; 10 µM,105% (inactive) and 102% (inactive)
same,growth,[12]; 10 µM,106% (inactive) and 101% (inactive)
same,growth,[13]; 10 µM,109% (inactive) and 108% (inactive)
same,growth,[14]; 10 µM,112% (inactive)
same,growth,[15]; 10 µM,111% (inactive) and 91.9% (inactive)
